# Test results published in PubChem BioAssay.
# Calls of active or inactive are those of the source.
# Assays:
# [1] = system: Human papillomavirus type 1a protein E7 (residues 44-93); assay: HPV1a E7 fragment binders on microarrays, primary screen, biochemical, small-molecule microarray, residues 44-93, 635 nm fluorescence (AID 1108); conditions: small-molecule microarray binding, fluorescence 635 nm; higher = more signal;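 note: E7 fragment applied at 1 µg/mL in TBST for 1 h at 4 C; score combines spot fluorescence with its signal to noise ratio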
# [2] = modulators of HCV replicon luciferase signal, primary screen, HCV replication inhibitor project, Huh7 cells, luciferase reporter (AID 1109); conditions: 48 h, higher = more signal;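 note: huh7 hepatoma cells harbouring a luciferase neomycin HCV replicon reporter; luciferase luminescence as measure of HCV replicon replication; test concentration not given here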
# [3] = molecular target: Left-right determination factor 2 (Homo sapiens) (UniProt O00292); assay: LEFTY2 binders on small-molecule microarrays, primary screen, biochemical, small-molecule microarray, 635 nm fluorescence scan (AID 1110); conditions: LEFTY2 binding, higher = more signal
# [4] = molecular target: Calmodulin-1 (Homo sapiens) (UniProt P0DP23); assay: CALM1 binders on microarrays, EGTA buffer, profiling panel, biochemical, small-molecule microarray, Cy5-labelled CALM1 (AID 1111); conditions: Cy5-CALM1 binding fluorescence, higher = more signal;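 note: labelled calmodulin applied in Tris saline Tween buffer holding calcium plus EGTA and DTT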
# [5] = molecular target: Calmodulin-1 (Homo sapiens) (UniProt P0DP23); assay: calcium-bound CALM1 binders on microarrays, profiling panel, artefact control for SMM control-protein annotation, biochemical, small-molecule microarray, Cy5-labelled CALM1, plus calcium (AID 1112); conditions: Cy5-CALM1 binding fluorescence, higher = more signal;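 note: score merges spot fluorescence with signal to noise from triplicate slides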
# [6] = small-molecule microarray binders of probe aWnt5a, primary screen, biochemical, biotinylated probe, 635/667 nm fluorescence (AID 1113); conditions: higher = more signal;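 note: score merges 667 nm fluorescence intensity with signal-to-noise per printed feature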
# [7] = small-molecule microarray binders of probe aShh, primary screen, biochemical, biotinylated probe, 635/667 nm fluorescence (AID 1114); conditions: higher = more signal;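 note: probe is biotin-labelled aShh protein from a stem cell growth factor screen; measures binding of labelled protein to compounds printed on the slide; score merges feature fluorescence at 667 nm with signal-to-noise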
# [8] = small-molecule microarray binders of probe aNog, primary screen, biochemical, biotinylated probe, 635/667 nm fluorescence (AID 1115); conditions: higher = more signal;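 note: probe is biotinylated aNog protein used at 0.15 µg/mL for 1 h at 4 C; z-score combines 667 nm fluorescence of each spot with its signal to noise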
# [9] = molecular target: Torsin-1A-interacting protein 1 (Homo sapiens) (UniProt Q5JTV8); assay: LAP1 binders from COS7 cell lysate, primary screen, small-molecule microarray, 635/667 nm fluorescence (AID 1116); conditions: COS7-hLAP1 lysate binding, 635 nm fluorescence, higher = more signal
# [10] = molecular target: Alpha-bungarotoxin (Bungarus multicinctus) (UniProt P60615); assay: alpha-bungarotoxin binders on microarray, profiling panel, artefact control for SMM control protein annotation, biochemical, small-molecule microarray, Alexa647 label, 635/667 nm fluorescence (AID 1117); conditions: alpha-BTX-A647 binding fluorescence, higher = more signal
# Albumin (Bos taurus) = Albumin (Bos taurus) (UniProt P02769); assay: bovine serum albumin binders on microarray, profiling panel, artefact control for SMM control protein annotation, biochemical, small-molecule microarray, Alexa647 label, 635/667 nm fluorescence (AID 1118); conditions: BSA-A647 binding, fluorescence 635 nm, higher = more signal;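 note: score merges 667 nm emission intensity and signal-to-noise per printed compound spot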
# [11] = small-molecule microarray binders of probe aXIP, primary screen, biochemical, NeuroSMM set, 635/667 nm fluorescence (AID 1119); conditions: higher = more signal, called active from +8 up or from −8 down;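 note: probe is the protein aXip251-270 applied at 1 µg/mL to compound-printed slides; binding of probe to printed compounds measured as 667 nm fluorescence plus signal to noise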
# [12] = small-molecule binders of probe aNOTCH3, primary screen, biochemical, small-molecule microarray, 635/667 nm fluorescence (AID 1120); conditions: higher = more signal;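 note: probe is a biotin-tagged antibody raised against NOTCH3 rather than NOTCH3 protein; score merges spot fluorescence near 667 nm with spot signal to noise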
# [13] = small-molecule binders of probe aNOTCH2, primary screen, biochemical, small-molecule microarray, 635/667 nm fluorescence (AID 1121); conditions: higher = more signal;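 note: score merges feature fluorescence read at 667 nm with its signal to noise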
# [14] = molecular target: Carbonic anhydrase 2 (Homo sapiens) (UniProt P00918); assay: CAII small-molecule binders, profiling panel, biochemical, small-molecule microarray, Alexa647-labelled CAII (AID 1122); conditions: CAII-A647 binding fluorescence, higher = more signal
# [15] = COS7 lysate on small-molecule microarray, probe aHis, 635 nm (AID 1123); conditions: COS7 cell lysate, fluorescence, higher = more signal;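 note: z-score combines 667nm fluorescence intensity with signal-to-noise per printed compound spot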
# [16] = compound binding in COS7 lysate, probe aLAP1, primary screen, cell lysate, small-molecule microarray (AID 1124); conditions: probe aLAP1, fluorescence, higher = more signal;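 note: lysate comes from COS7 cells expressing LAP1 and is applied at 0.3 µg/mL; score merges spot fluorescence near 667 nm with signal-to-noise over triplicate slides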
# Sam68 (KHDRBS1) = assay: Sam68 small-molecule binders, primary screen, biochemical, small-molecule microarray, 635 nm fluorescence (AID 1125); conditions: small-molecule microarray binding, higher = more signal;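 note: score merges 667 nm channel intensity with signal to noise over triplicate slides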
# [17] = system: Chordin-like protein 2 (CHRDL2); assay: CHRDL2 small-molecule binders, primary screen, biochemical, small-molecule microarray, 635 nm fluorescence (AID 1126); conditions: small-molecule microarray binding, fluorescence 635 nm; higher = more signal;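 note: printed compound slides probed with Chrdl2 protein at 4 µg/mL for 1 h at 4 C; score merges 667 nm emission intensity with signal to noise over three replicate slides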
# [18] = molecular target: Concanavalin-A (Canavalia ensiformis) (UniProt P02866); assay: ConA small-molecule binders, primary screen, artefact control for SMM control protein annotation, biochemical, small-molecule microarray, Alexa647 label, 635 nm (AID 1127); conditions: ConA-A647 binding fluorescence, higher = more signal;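 note: z combines 667 nm emission intensity with signal-to-noise across three replicate slides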
# Concanavalin-A (Canavalia ensiformis), sequence (P02866 whole entry, looked up): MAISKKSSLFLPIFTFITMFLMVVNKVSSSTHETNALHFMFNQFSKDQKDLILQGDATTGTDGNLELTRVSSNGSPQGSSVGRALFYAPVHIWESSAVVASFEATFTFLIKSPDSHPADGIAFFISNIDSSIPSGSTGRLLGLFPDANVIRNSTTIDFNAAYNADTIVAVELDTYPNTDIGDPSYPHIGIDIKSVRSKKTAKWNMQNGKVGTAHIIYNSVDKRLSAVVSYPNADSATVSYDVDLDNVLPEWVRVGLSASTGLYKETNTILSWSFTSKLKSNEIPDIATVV
# Alpha-bungarotoxin (Bungarus multicinctus), sequence (P60615 whole entry, looked up): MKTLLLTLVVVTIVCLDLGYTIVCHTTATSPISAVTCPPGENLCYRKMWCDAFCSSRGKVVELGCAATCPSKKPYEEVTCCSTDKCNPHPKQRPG
# Left-right determination factor 2 (Homo sapiens), sequence (O00292 whole entry, looked up): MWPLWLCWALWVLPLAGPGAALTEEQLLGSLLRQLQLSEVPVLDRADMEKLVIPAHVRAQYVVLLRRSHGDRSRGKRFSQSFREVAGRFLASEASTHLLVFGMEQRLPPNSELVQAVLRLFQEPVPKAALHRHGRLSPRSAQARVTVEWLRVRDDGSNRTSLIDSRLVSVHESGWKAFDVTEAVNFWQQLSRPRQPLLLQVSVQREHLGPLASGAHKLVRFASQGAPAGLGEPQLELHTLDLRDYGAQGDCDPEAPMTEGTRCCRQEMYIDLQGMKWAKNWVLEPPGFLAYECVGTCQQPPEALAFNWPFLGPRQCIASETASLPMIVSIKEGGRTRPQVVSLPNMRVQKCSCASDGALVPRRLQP
# Torsin-1A-interacting protein 1 (Homo sapiens), sequence (Q5JTV8 whole entry, looked up): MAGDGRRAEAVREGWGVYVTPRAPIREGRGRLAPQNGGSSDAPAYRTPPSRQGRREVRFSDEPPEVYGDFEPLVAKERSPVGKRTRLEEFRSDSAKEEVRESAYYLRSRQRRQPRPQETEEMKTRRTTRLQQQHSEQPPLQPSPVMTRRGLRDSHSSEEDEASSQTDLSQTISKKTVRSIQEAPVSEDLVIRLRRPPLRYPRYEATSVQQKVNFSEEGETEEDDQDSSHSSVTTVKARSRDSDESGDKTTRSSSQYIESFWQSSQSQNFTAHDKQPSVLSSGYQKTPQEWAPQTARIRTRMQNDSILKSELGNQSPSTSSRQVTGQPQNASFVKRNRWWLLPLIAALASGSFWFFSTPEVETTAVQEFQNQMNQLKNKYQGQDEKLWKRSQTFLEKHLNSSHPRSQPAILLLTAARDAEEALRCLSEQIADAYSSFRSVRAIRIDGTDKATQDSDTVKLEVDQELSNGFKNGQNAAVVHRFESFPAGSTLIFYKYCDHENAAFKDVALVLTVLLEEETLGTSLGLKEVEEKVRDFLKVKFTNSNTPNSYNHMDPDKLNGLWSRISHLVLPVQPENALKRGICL
# Albumin (Bos taurus), sequence (P02769 whole entry, looked up): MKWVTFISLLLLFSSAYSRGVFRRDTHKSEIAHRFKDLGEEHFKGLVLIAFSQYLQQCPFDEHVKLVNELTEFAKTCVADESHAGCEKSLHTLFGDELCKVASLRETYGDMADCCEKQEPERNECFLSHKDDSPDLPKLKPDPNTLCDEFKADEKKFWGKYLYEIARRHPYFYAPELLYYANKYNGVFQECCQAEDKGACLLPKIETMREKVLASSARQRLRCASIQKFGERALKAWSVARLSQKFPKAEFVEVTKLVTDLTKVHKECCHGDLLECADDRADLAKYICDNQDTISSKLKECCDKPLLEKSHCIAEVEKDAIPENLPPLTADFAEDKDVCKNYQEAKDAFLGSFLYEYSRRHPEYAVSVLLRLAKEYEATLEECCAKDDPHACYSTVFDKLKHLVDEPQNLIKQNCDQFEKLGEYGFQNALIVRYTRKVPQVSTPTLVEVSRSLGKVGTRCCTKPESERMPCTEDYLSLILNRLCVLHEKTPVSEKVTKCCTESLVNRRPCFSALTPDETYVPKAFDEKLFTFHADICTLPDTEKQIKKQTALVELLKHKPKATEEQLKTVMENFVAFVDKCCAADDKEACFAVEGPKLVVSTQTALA
SMILES,composite z-score [1],z-score [2],composite z-score [3],composite z-score [4],composite z-score [5],composite z-score [6],composite z-score [7],composite z-score [8],composite z-score [9],composite z-score [10],composite z-score (Albumin (Bos taurus)),composite Z-score [11],composite z-score [12],composite z-score [13],composite z-score [14],composite z-score [15],composite z-score [16],composite z-score (Sam68 (KHDRBS1)),composite z-score [17],composite z-score [18]
CC(C)CON=C1C[C@@H](O)[C@@H](O)[C@@H]2[C@@H]3C(=O)N(Cc4ccccc4)C(=O)[C@@H]3CC[C@@H]12,0.673,-0.19,0.409,-0.312,-0.475,-0.0792,-0.365,-0.321,0.0394,-0.102,0.0737,0.156 (inactive),-0.0679,-0.153,-0.111,-0.137,-0.0468,0.631,0.716,-0.0393
COC(=O)[C@H]1COC(c2ccc(OCCCO)cc2)=N1,-1.8,0.592,-0.365,-0.545,0.662,0.0108,-0.276,0.221,1.94,-0.373,0.543,0.0182 (inactive),-0.16,-0.0942,0.523,2.38,0.984,-1.08,-0.0157,-0.588
O=C1C[C@@H](O)[C@@H](O)[C@@H]2[C@@H]3C(=O)N(c4ccc(F)cc4F)C(=O)[C@@H]3CC[C@@H]12,0.461,0.586,0.585,-0.0799,-0.389,0.441,-0.221,-0.22,0.408,-0.157,0.129,-0.521 (inactive),-0.0631,-0.118,0.234,-0.344,0.495,0.236,0.65,-0.397
O=C1C2=CC[C@H]3C(=O)N(Cc4ccc5c(c4)OCO5)C(=O)[C@H]3[C@H]2[C@H](O)[C@@H]2O[C@H]12,0.631,-0.43,0.341,-0.306,-0.502,-0.0495,-0.346,-0.0381,0.442,0.251,-0.176,0.0248 (inactive),-0.0229,-0.14,-0.0365,-0.142,0.397,0.21,0.529,0.534
CN(C)CCCNC(=O)[C@@H]1c2ccccc2C(=O)N(Cc2ccccc2)[C@H]1c1ccc(CO)cc1,-0.176,-1.24,0.186,-0.177,-0.981,-0.0527,-0.281,0.366,-0.668,-0.261,-0.688,0.799 (inactive),-0.0971,-0.205,0.196,0.662,1.37,-0.0257,-0.623,-0.312
COc1ccc(O[C@H]2C=C[C@@H](c3ccccc3)O[C@@H]2COC(=O)CCC(C)=NOC[C@@H](C)[C@H](OCc2ccccc2)C(C)C)cc1,-2.09,-0.667,-0.306,-1.65,-0.741,-0.0748,-0.283,-0.233,-0.956,-1.04,-0.874,0.289 (inactive),-0.155,-0.157,-0.608,-0.52,-0.212,-1.03,-0.522,-2.04
N#Cc1ccc(NN2C(C(O)c3cccc4ccccc34)C=CC3C(=O)N(c4ccccc4)C(=O)C32)cc1 (stereo not given),1.48,0.148,0.221,1.74,0.164,0.139,0.23,0.837,0.365,1.09,0.595,0.544 (inactive),0.479,0.0687,0.696,2.82,0.599,1.31,-0.0989,0.926
